Test systems include SR leukemia; RPMI-8226 leukemia; OVCAR-8 ovarian; OVCAR-5 ovarian; OVCAR-4 ovarian; SK-OV-3 ovarian; IGROV1 ovarian; OVCAR-3 ovarian; HS 578T breast; NCI/ADR-RES ovarian; T-47D breast; BT-549 breast; MDA-MB-435 melanoma; SW-620 colon; MCF7 breast; HCT-116 colon; HCC-2998 colon; KM12 colon; MDA-MB-468 breast.
Common to all, as to assay: NCI-60 one-dose screen, 48 h (100 = growth as untreated, 0 = no growth, -100 = all killed)
Holding throughout (conditions): 10 µM unless noted

SMILES strings stand for the structures. The panel holds about 83,000 compounds, 20% with a hit somewhere; the sample as a whole holds those more often.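 In brief: 96-well plates, 48 h treatment, single concentration, percent growth endpoint.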 A number with no mark means an inactive call. The source made the active and inactive calls. Rule for the calls: active = growth percent below 10; inactive = the rest.

On to `C#CCOc1cc(N(CC)CC)ccc1C(C(=O)NC(C)(C)C)N(C(=O)C1CCc2cc(F)ccc2O1)c1ccccc1Br` (configuration not stated), for which the growth is 47.6% in the assay on SR leukemia; 37.9% in the assay on RPMI-8226 leukemia; 63.2% in the assay on OVCAR-8 ovarian; 69% in the assay on OVCAR-5 ovarian; 60.4% in the assay with OVCAR-4 ovarian; 72.1% in the assay on SK-OV-3 ovarian. Also, the growth is 90.9% in the assay with IGROV1 ovarian; 81.6% in the assay on OVCAR-3 ovarian; 84.7% with HS 578T breast; 63.3% in the assay on NCI/ADR-RES ovarian; 55.6% in the assay on T-47D breast; 63.7% in the assay with BT-549 breast. Also, the growth was 50.6% in the assay with MDA-MB-435 melanoma; 59.2% in the assay with SW-620 colon; 28.7% with MCF7 breast; 27.5% with HCT-116 colon; 93.5% in the assay on HCC-2998 colon; 40.4% in the assay on KM12 colon. The growth with MDA-MB-468 breast was 38.2%.
As to `Cc1ccc(C(=O)NN2C(=O)/C(=C/C=C/c3ccc([N+](=O)[O-])o3)SC2=S)cc1`, the growth was 2.44% (active) in the assay on SR leukemia; -1.56% (active) with RPMI-8226 leukemia; -75.9% (active) in the assay on OVCAR-8 ovarian; -94.9% (active) in the assay with OVCAR-5 ovarian; -100% (active) in the assay on OVCAR-4 ovarian; -78.1% (active) with SK-OV-3 ovarian. In addition, the growth is -90.3% (active) with IGROV1 ovarian; -97.3% (active) in the assay with OVCAR-3 ovarian; -18.3% (active) in the assay with HS 578T breast; -48.8% (active) with NCI/ADR-RES ovarian; -61.1% (active) with T-47D breast; -90% (active) in the assay on BT-549 breast. Moreover, the growth is -66.3% (active) in the assay with MDA-MB-435 melanoma; -69.1% (active) in the assay with SW-620 colon; -49.2% (active) with MCF7 breast; -77.7% (active) in the assay on HCT-116 colon; -90% (active) in the assay on HCC-2998 colon; -83.2% (active) in the assay on KM12 colon. The growth with MDA-MB-468 breast was -85.7% (active).
On to `CC(=O)Nc1ccc(-c2nc3cc(-c4ccc(O)cc4)ccc3n2C)cc1`, for which the growth was 23.1% in the assay on SR leukemia; 41.3% with RPMI-8226 leukemia; 54.8% in the assay with OVCAR-8 ovarian; 74.2% with OVCAR-5 ovarian; 54.5% in the assay on OVCAR-4 ovarian; 94.5% in the assay on SK-OV-3 ovarian. The growth was 34.8% in the assay on IGROV1 ovarian; 49% in the assay with OVCAR-3 ovarian; 66.1% in the assay with HS 578T breast; 55.3% in the assay with NCI/ADR-RES ovarian; 50.8% in the assay with T-47D breast; 65.6% in the assay on BT-549 breast. Further, the growth in the assay with MDA-MB-435 melanoma is 50.2%; in the assay with SW-620 colon, 66%; with MCF7 breast, 24.7%; with HCC-2998 colon, 58.9%; in the assay with KM12 colon it was 57.8%; in the assay on MDA-MB-468 breast, 58.3%.
On to `COc1ccc2[nH]cc(-c3nnc(N)nc3-c3cn(C)c4ncc(Br)cc34)c2c1`, for which the growth in the assay on SR leukemia is 49.6%; in the assay on RPMI-8226 leukemia it was 74.5%; in the assay with OVCAR-8 ovarian, 75.8%; in the assay on OVCAR-5 ovarian, 84.8%; with OVCAR-4 ovarian, 69.1%; with SK-OV-3 ovarian, 95.2%. Besides, the growth was 58.4% with IGROV1 ovarian; 65.7% in the assay with OVCAR-3 ovarian; 55.7% in the assay with HS 578T breast; 83.5% in the assay on NCI/ADR-RES ovarian; 62.5% with T-47D breast; 64.1% in the assay on BT-549 breast. In addition, the growth with MDA-MB-435 melanoma is 81.9%; in the assay on SW-620 colon, 87.9%; with MCF7 breast, 68.7%; in the assay on HCC-2998 colon it was 80.2%; with KM12 colon, 75.5%; in the assay with MDA-MB-468 breast, 42.9%.
As for `CN(C)c1nc(NCCNS(=O)(=O)c2ccc(C(=O)/C=C/c3ccc(F)cc3)cc2)nc(Nc2ccc(F)cc2)n1`, the growth in the assay on SR leukemia is -34.5% (active); in the assay with RPMI-8226 leukemia, -15.4% (active); with OVCAR-8 ovarian, -96.2% (active); in the assay with OVCAR-5 ovarian, -97.4% (active); in the assay with OVCAR-4 ovarian, -82% (active); in the assay with SK-OV-3 ovarian, -0.953% (active). Besides, the growth in the assay with IGROV1 ovarian is -84.6% (active); in the assay on OVCAR-3 ovarian it was -97.4% (active); with HS 578T breast it was -11.3% (active); in the assay with NCI/ADR-RES ovarian, -91.6% (active); with T-47D breast, -42.1% (active); in the assay on BT-549 breast, -88.7% (active). Besides, the growth in the assay on MDA-MB-435 melanoma was -92.6% (active); in the assay on SW-620 colon, -95.3% (active); in the assay on MCF7 breast, -82.8% (active); in the assay on HCC-2998 colon, -95.9% (active); with KM12 colon it was -93.6% (active); in the assay with MDA-MB-468 breast, -82.8% (active).
With `NS(=O)(=O)c1ccc(CCNC(=O)CSc2ccc(-c3ccc(Br)cc3)nn2)cc1`, the growth in the assay on SR leukemia was 55.9%; in the assay with RPMI-8226 leukemia, 40.1%; in the assay on OVCAR-8 ovarian, 64.6%; in the assay on OVCAR-5 ovarian it was 94.9%; with OVCAR-4 ovarian, 49.3%; with SK-OV-3 ovarian, 73%. The growth is 72.1% in the assay with IGROV1 ovarian; 91% in the assay on OVCAR-3 ovarian; 73.1% with HS 578T breast; 102% with NCI/ADR-RES ovarian; 41.2% in the assay on T-47D breast; 39.5% in the assay on BT-549 breast. Also, the growth with MDA-MB-435 melanoma was 59.1%; in the assay on SW-620 colon, 72.2%; in the assay with HCT-116 colon it was 21.3%; with HCC-2998 colon it was 92.5%; with KM12 colon, 66.4%; with MDA-MB-468 breast, 20.8%.
Consider `CCOP(=O)(OCCCl)c1nc(-c2ccc(C)cc2)oc1NCc1ccccc1` (configuration not stated), for which the growth is 66.8% in the assay on SR leukemia; 43.2% with RPMI-8226 leukemia; 78.7% in the assay with OVCAR-8 ovarian; 98.4% in the assay on OVCAR-5 ovarian; 68.3% with OVCAR-4 ovarian; 91% with SK-OV-3 ovarian. Further, the growth in the assay on IGROV1 ovarian was 62.4%; in the assay on OVCAR-3 ovarian, 75%; in the assay on HS 578T breast, 74.6%; with NCI/ADR-RES ovarian, 63.8%; in the assay with T-47D breast it was 48.1%; with BT-549 breast, 92%. The growth was 87.2% in the assay with MDA-MB-435 melanoma; 86.5% in the assay with SW-620 colon; 50.3% in the assay on MCF7 breast; 63.3% with HCT-116 colon; 94.6% with HCC-2998 colon; 77.6% with KM12 colon. Further, the growth in the assay with MDA-MB-468 breast was 62.9%.
Turning to `COc1c(F)ccc(C(=O)Nc2ccc3nc(NC(=O)C4CCCN(S(=O)(=O)c5ccc(C(F)(F)F)cc5)C4)sc3c2)c1F` (configuration not stated), the growth with SR leukemia was 43.4%; with RPMI-8226 leukemia, 54.3%; in the assay with OVCAR-8 ovarian, 95.8%; with OVCAR-5 ovarian, 100%; in the assay on OVCAR-4 ovarian, 69.1%; in the assay with SK-OV-3 ovarian, 103%. The growth was 70.5% with IGROV1 ovarian; 78.2% in the assay on OVCAR-3 ovarian; 51.4% in the assay on HS 578T breast; 80% in the assay with NCI/ADR-RES ovarian; 59.7% in the assay on T-47D breast; 68.7% in the assay on BT-549 breast. In addition, the growth with MDA-MB-435 melanoma is 94.2%; in the assay with SW-620 colon, 95.1%; in the assay on HCT-116 colon, 63.4%; with HCC-2998 colon it was 99.2%; with KM12 colon, 75.2%; in the assay on MDA-MB-468 breast it was 104%.

The values above are taken from PubChem BioAssay (NCI).
